In all, about 35,000 sequences were measured (“fluorescence intensity (a.u.)”: median about 10,000, highest 2% from about 52,000 on). Many of the other results were omitted from the sample, so the highest values are more common in it than they were.
What follows are sequences tested against T1, OsWOX13 (Oryza sativa, UniProt Q5QMM3 1-267) (assay: protein-binding microarray (RPBM); PBS, 2% BSA, 51.3 ng/ul salmon testes DNA, 50 uM zinc acetate, 200 nM TF, 25 C, 1 h; high values mean tight binding). Details: protein: recombinant; tags: N-terminal polyhistidine and DsRed monomer fusion (pET32a); label: CyDye5-dUTP incorporated in the synthesized complementary strand; 3' TTTTT single-stranded linker to array surface; dsDNA, one strand shown.
T1 sequence: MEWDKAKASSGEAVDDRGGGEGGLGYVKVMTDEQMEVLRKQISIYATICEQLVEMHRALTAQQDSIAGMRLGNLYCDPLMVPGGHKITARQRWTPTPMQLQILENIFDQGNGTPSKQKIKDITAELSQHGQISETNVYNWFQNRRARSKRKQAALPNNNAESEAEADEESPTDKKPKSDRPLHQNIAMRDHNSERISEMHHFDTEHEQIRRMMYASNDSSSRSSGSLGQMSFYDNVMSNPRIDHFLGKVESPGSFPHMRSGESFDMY
In short: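 Transcription factors were each fused at the N-terminus to a polyhistidine tag plus DsRed and expressed in E. coli BL21-CodonPlus before Ni–NTA purification. Binding to a double-stranded custom Agilent array was carried out with 200 nM protein at 25 °C for 1 h in PBS, 2% BSA, salmon testes DNA and 50 µM zinc acetate. The binding signal is per-feature fluorescence intensity, in arbitrary units, on an Axon 4000B scanner.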
In the case of “CATCAACATATAATTGATTAAATATTAATTATAACAAACTCGGAGTCACCTAGTGCAG”, the binding signal is reported as 45700 fluorescence intensity (a.u.). For “GGGAAGGCGGCGATTGATTTGATTTGACCAAGATTGGTCGCGGAGTCACCTAGTGCAG”, the binding signal was 28700 fluorescence intensity (a.u.). In the case of “CATTTGCTGGATGTGCTCCTTACTTAATATTTATGCATGGCGGAGTCACCTAGTGCAG”, the binding signal is reported as 52600 fluorescence intensity (a.u.). For “GTAATTAGCTAATCAATCTTTTCGGCTGTGCTTAATTAACCGGAGTCACCTAGTGCAG”, the binding signal was 33500 fluorescence intensity (a.u.). With “TCTCATACAATCAACAACCTTAAACACATCAGCTCTAGTACGGAGTCACCTAGTGCAG” the binding signal was 4160 fluorescence intensity (a.u.). With “ATTGATTAGTAGTAATTAATTAGTTATAAACTACACGCGCCGGAGTCACCTAGTGCAG” the binding signal was 58700 fluorescence intensity (a.u.). With “TGTTTGATTATGTTCAATCATTGCAAATCATGTCATCTGTCGGAGTCACCTAGTGCAG” the binding signal was 45900 fluorescence intensity (a.u.). For “GTCTTAATTATATTTGATAATCAACTTTATCCTTGGTTTGCGGAGTCACCTAGTGCAG”, the binding signal was 50800 fluorescence intensity (a.u.). “ACTAATTACACAGAATGCATGTAAATTACGAGACGAATCTCGGAGTCACCTAGTGCAG” was tested, and the binding signal was 31200 fluorescence intensity (a.u.). In the case of “AAGTTATATATATTGATGATTTATACAACTTTGTTGGTGACGGAGTCACCTAGTGCAG”, the binding signal is reported as 3620 fluorescence intensity (a.u.). For “GTTTCAATGATTGGTTGTTCACCCAACCCAAGTACCCAGCCGGAGTCACCTAGTGCAG”, the binding signal was 57400 fluorescence intensity (a.u.). For “AATCTCCTAATTATGTATTGCCCAAATCCATTTATTTTCCCGGAGTCACCTAGTGCAG”, the binding signal was 7170 fluorescence intensity (a.u.). With “TGGATCCTGATTGGATCCTGATTGGCGTTGCGGCCGTGTCCGGAGTCACCTAGTGCAG” the binding signal was 65000 fluorescence intensity (a.u.). “CTACTATCAATCGACCAATTCCAATCTCATCGTTACAGGACGGAGTCACCTAGTGCAG” was tested, and the binding signal was 4190 fluorescence intensity (a.u.). For “TTTATTTAATTGATTCGATGAACTTTGTGCCATTAAAATTCGGAGTCACCTAGTGCAG”, the binding signal was 35000 fluorescence intensity (a.u.). With “GATGAAACATATATTGACTGTAACATGTAGATTACATGATCGGAGTCACCTAGTGCAG” the binding signal was 6110 fluorescence intensity (a.u.). With “AGGCACGGATTGATGCATTAATTTGGTTGCAATGTAGATGCGGAGTCACCTAGTGCAG” the binding signal was 37500 fluorescence intensity (a.u.). “TCGGTCTGCAAACAAATTGATTGATTTGTTTTCCTTTTGCCGGAGTCACCTAGTGCAG” was tested, and the binding signal was 47100 fluorescence intensity (a.u.). With “GTATGATTATCTTTCTTCGAGTAATTAACACGAAACGATGCGGAGTCACCTAGTGCAG” the binding signal was 40700 fluorescence intensity (a.u.). With “TACGTGTGTTGATTTCCGTGACATATGCATAAATTTCTTTCGGAGTCACCTAGTGCAG” the binding signal was 3870 fluorescence intensity (a.u.). For “AAAATATATAATTATTATTTATTTTATTATGACATGATATCGGAGTCACCTAGTGCAG”, the binding signal was 17400 fluorescence intensity (a.u.). With “ATTAAATTTTAAAATTTAATTTTAAATTGATTTTGATATTCGGAGTCACCTAGTGCAG” the binding signal was 42600 fluorescence intensity (a.u.). In the case of “GGTTGCTGATTGTATCCTTTACTACTAGATCTTGACTGAGCGGAGTCACCTAGTGCAG”, the binding signal is reported as 16300 fluorescence intensity (a.u.). With “TGCAATAAATTATAGATGACTGAACATTTACACTCTACAGCGGAGTCACCTAGTGCAG” the binding signal was 15300 fluorescence intensity (a.u.). “ATTGGACCTGAACACTGCTAATTAATTGGTATAAGTCATCCGGAGTCACCTAGTGCAG” was tested, and the binding signal was 8360 fluorescence intensity (a.u.). In the case of “GGTAATAGAGAGACCACTAATAAAGATTGTTGTACCTGTGCGGAGTCACCTAGTGCAG”, the binding signal is reported as 3690 fluorescence intensity (a.u.). “ATAAATGGGCTATTAGATTGACTATAAATGATTTGGAGCCCGGAGTCACCTAGTGCAG” was tested, and the binding signal was 57100 fluorescence intensity (a.u.).

— publication PMC7819943, “Rice protein-binding microarrays: a tool to detect cis-acting elements near promoter regions in rice”
